This is an account of results in PubChem BioAssay (EPA / NIEHS).

Inconclusive results are not listed. Activity calls are given as the source filed them. How the source made its calls, unless noted: active means hit-call score of the fitted dose curve at least 0.9, where 1 is the maximum; inactive means score below 0.9.

In one experiment the test system is DIO2 (gene 1734). The experiment is described as follows: CCTE_GLTED_hDIO2: CCTE's human Deiodinase 2 (DIO2) Inhibition Assay, Great Lakes Toxicology and Ecology Division (GLTED) Lab (AID 2284050; active means hit-call score of the fitted dose curve at least 0.9, where 1 is the maximum). A digest of the protocol: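 Readout: absorbance from Sandell-Kolthoff detection of free iodide released by human DIO2 during a 3 h incubation with chemical. Cell-free format, n=3; activity fitted relative to DMSO negative control.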

Experiment [1] concerns the target Estrogen receptor (Homo sapiens) (UniProt P03372). Nature of the experiment: CCTE_Deisenroth_AIME_384WELL_LUC_Shift: CCTE's 384-well Estrogen Receptor Transactivation Assay with AIME metabolic competence data shift (ERTA luciferase; difference in metabolism positive and negative), Deisenroth Lab (AID 2284041).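 Further: shift is response with S9 minus without S9 so positive means metabolism raised ER signal.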 The method in brief: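 Test chemicals (0.002–200 uM, 10-point) were pre-incubated 2 h with alginate microspheres containing phenobarbital/beta-naphthoflavone-induced male Sprague Dawley rat liver S9 or water, then medium was transferred to VM7Luc4E2 cells for 24 h luciferase readout; shift = S9-positive minus S9-negative normalized response.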

Experiment [2] can be described thus: CCTE_Shafer_MEA_dev_burst_rate: CCTE's Neural Network Formation Assay for Burst Rate, Shafer Lab (AID 2284042). The method in brief: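 Primary rat cortical neurons on PEI-coated 48-well MEA plates (laminin added with cells at plating) (16 electrodes/well), exposed from plating to day 12, dosing renewed at DIV 5 and 9. Burst rate averaged over active electrodes, recorded DIV 5, 7, 9, 12, summarized as AUC; loss versus DMSO.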

Experiment [3] in a line: CCTE_Shafer_MEA_dev_bursting_electrodes_number: CCTE's Neural Network Formation Assay for Number of Bursting Electrodes, Shafer Lab (AID 2284043; active means hit-call score of the fitted dose curve at least 0.9, where 1 is the maximum;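 on AC50: potency is for loss of bursting electrodes relative to DMSO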). A digest of the protocol:
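Number of electrodes reaching ≥1 burst every 2 min was recorded at DIV 5, 7, 9 and 12 and collapsed as trapezoidal area under the curve. Cultures were rat cortical neurons on MEA plates, dosed continuously from plating with medium and treatment refreshed on DIV 5 and 9.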

A short description of experiment [4]: CCTE_Shafer_MEA_dev_per_burst_interspike_interval: CCTE's Neural Network Formation Assay for Burst Interspike Interval, Shafer Lab (AID 2284044).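 Further: mean spike spacing inside bursts as AUC over recordings on days 5 7 9 12.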 The method in brief:
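Spontaneous activity of maturing rat cortical networks is recorded on DIV 5, 7, 9 and 12 under chronic compound exposure beginning at plating. Endpoint: burst interspike interval well-mean, collapsed into trapezoidal AUC and fitted in the negative direction relative to DMSO.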

A short description of experiment [5]: CCTE_Shafer_MEA_dev_burst_duration_mean: CCTE's Neural Network Formation Assay for Mean Burst Duration, Shafer Lab (AID 2284045). The method in brief: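 Mean single-electrode burst duration (first to last spike), averaged over bursting electrodes per well, then integrated as area-under-curve across recordings at days 5, 7, 9 and 12. Rat cortical cultures on MEAs, compound present from plating, refreshed at feeds.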

Experiment [6] is described as follows: CCTE_Shafer_MEA_dev_interburst_interval_mean: CCTE's Neural Network Formation Assay for Mean Interburst Interval, Shafer Lab (AID 2284046).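 Further: well-mean interburst interval of bursting electrodes as AUC over four recording days; curve fitted for decrease in interburst interval relative to DMSO.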 A digest of the protocol: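 Recordings on days 5, 7, 9 and 12 give well-mean interburst interval across actively bursting electrodes, summarized as area under the curve. Cultures: rat cortical neurons, continuous exposure from day 0, compound renewed at feeds; decrease analyzed versus DMSO.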

Experiment [7] is described as follows: CCTE_Shafer_MEA_dev_inter_network_spike_interval_mean: CCTE's Neural Network Formation Assay for Mean Inter-network Spike Interval, Shafer Lab (AID 2284047). The method in brief:
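Primary rat cortical neurons on 16-electrode MEA wells, exposed from plating day 0 through DIV 12, compound renewed at DIV 5 and 9 media changes. Mean interval between network-spike peaks recorded DIV 5, 7, 9, 12; collapsed as trapezoidal AUC, fitted downward versus DMSO.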

Experiment [8] can be described thus: CCTE_Shafer_MEA_dev_network_spike_number: CCTE's Neural Network Formation Assay for Number of Network Spikes, Shafer Lab (AID 2284048).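 Further: synchronized bursts across electrodes counted on days 5 7 9 12 and integrated as AUC.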 A digest of the protocol:
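Number of network spikes (coordinated firing across electrodes) recorded on days 5, 7, 9 and 12 and summarised as area under the curve. Rat cortical cultures on MEA, continuous compound exposure with full medium/treatment exchange at DIV 5 and 9.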

A short description of experiment [9]: CCTE_Shafer_MEA_dev_network_spike_peak: CCTE's Neural Network Formation Assay for Mean Number of Electrodes in Network Spike, Shafer Lab (AID 2284049).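 On AC50: fitted for loss of signal meaning fewer electrodes in network spikes than DMSO.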 The method in brief: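 Rat cortical primary culture, 1.5 x 10^5 cells/well, 48-well MEA (16 electrodes/well). Dosing day 0 through DIV 12, full media/compound exchange DIV 5, 9. AxIS adaptive spike detection; AUC over days 5/7/9/12; loss-of-signal vs DMSO.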

As a reminder, the AC50 is the midpoint of the concentration-response curve, whichever way the signal moves.

Sequence of Estrogen receptor (Homo sapiens) (P03372 whole entry, looked up): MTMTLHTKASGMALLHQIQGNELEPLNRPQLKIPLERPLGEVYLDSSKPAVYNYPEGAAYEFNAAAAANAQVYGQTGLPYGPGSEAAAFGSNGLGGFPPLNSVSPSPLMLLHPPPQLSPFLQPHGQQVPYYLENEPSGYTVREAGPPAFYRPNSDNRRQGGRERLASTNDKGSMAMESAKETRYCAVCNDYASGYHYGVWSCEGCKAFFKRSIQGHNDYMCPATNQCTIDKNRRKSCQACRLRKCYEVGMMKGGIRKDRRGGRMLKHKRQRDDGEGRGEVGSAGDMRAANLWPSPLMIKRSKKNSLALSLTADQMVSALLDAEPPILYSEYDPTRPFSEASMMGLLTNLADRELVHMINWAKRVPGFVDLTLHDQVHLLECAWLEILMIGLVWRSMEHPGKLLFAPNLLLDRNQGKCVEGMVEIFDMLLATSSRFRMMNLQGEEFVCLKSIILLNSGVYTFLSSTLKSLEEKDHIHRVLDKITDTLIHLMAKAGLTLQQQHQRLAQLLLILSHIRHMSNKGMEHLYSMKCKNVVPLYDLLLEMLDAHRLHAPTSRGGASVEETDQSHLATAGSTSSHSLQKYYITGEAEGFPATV

`Cc1c(C)c2c(c(C)c1O)CCC(C)(COc1ccc(CC3SC(=O)NC3=O)cc1)O2` (centres undefined): the AC50 in the experiment with DIO2 (gene 1734) is 70.1 µM (active).
The same measure, in the same setting: with `Cc1ccc(-c2cc(C(F)(F)F)nn2-c2ccc(S(N)(=O)=O)cc2)cc1` the figure was 156 µM (active).
As to `CCCCCCCCCCCCCCCCO`, the outcome (in [1]; in the experiment with DIO2 (gene 1734)) was inactive.
`CC(=O)CC(c1ccccc1)c1c(O)c2ccccc2oc1=O` (centres undefined): the outcome in [2], in [4], in experiment [5], in experiment [6], in [7] and in [8] was inactive. The AC50 in experiment [3] and in experiment [9] was 2.98 µM (active) throughout.
On to `CCCCCCCC(=O)OC`, for which the result in [1] was inactive.
Turning to `O=C(O)CC(O)(CC(=O)O)C(=O)O`, the outcome in experiment [1] was inactive.
Regarding `CCN(CC)CCOc1ccc(C(=C(Cl)c2ccccc2)c2ccccc2)cc1`, the AC50 with DIO2 (gene 1734) was 53.3 µM (active).
With `CC1=C(C)S(=O)(=O)CCS1(=O)=O`, in experiment [1], the outcome was inactive.
Regarding `O=C1NC(=O)C(c2ccccc2)(c2ccccc2)N1`, the molecule was classed as inactive in experiment [2], in experiment [3], in experiment [4], in experiment [5], in experiment [6] and in [7]. In addition, the call in experiment [8] and in [9] was inactive.
For `CSc1ccc(Oc2ccc(S(N)(=O)=O)cc2CN(C)C)cc1C`, in experiment [1], the result was inactive.
The same measure, in the same setting: with `O=C(O)c1[nH]n(-c2ccc(S(=O)(=O)O)cc2)c(=O)c1N=Nc1ccc(S(=O)(=O)O)cc1` the entry was “inactive”.
Still for that read-out and setting: with `O=C1CCCCC1` the entry was “inactive”.
In the case of `O=C(Oc1ccccc1)c1cccc(C(=O)Oc2ccccc2)c1`, in the experiment on DIO2 (gene 1734), the AC50 is 42.3 µM (active).
Consider `OCC(O)CO`, for which the molecule was classed as inactive in experiment [2], in [3], in [4], in [5], in experiment [6] and in experiment [7]. In addition, the call in experiment [8] and in experiment [9] was inactive.
With `Nc1nc(=S)c2[nH]cnc2[nH]1`, in experiment [1], the outcome was inactive.
Turning to `S=c1[nH]c2ccccc2s1`, in the experiment with DIO2 (gene 1734), the AC50 was 53.4 µM (active).
Turning to `O=C(O)CN(CC(=O)O)CC(=O)O`, in [1], the AC50 is 233 µM (active).
